{"source": "PubChem BioAssay (NCATS)", "note": "Several values for one entry are separate records, joined by “and”; a condition that tells them apart may be missing. Equal entries are not always repeated. Records with an inconclusive call do not appear. Unmarked numbers belong to inactive results. Activity calls are given as the source filed them. The call rests on the fitted dose curve; in most records, active means well fitted inhibition curve with a large enough effect; inconclusive means small, poorly fitted or top-dose-only effect; inactive means flat fitted curve, though single readings scatter."}
{"assay": "qHTS for Inhibitors of Plasmodium falciparum (DD2) proliferation (AID 504314);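 further: parasite DNA measured by SYBR Green fluorescence after red cell lysis; plate controls were DMSO vehicle for no effect and artemisinin wells for full effect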", "settings": "P. falciparum Dd2 in erythrocytes, SYBR Green growth, 72 h; series mostly up to 6.11 µM; activity, negative = inhibition: at the top concentration", "how_it_was_run": "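Fluorescence read-out (ex 485/em 535 nm) of SYBR Green-stained parasite DNA quantifies intraerythrocytic growth. Cultures at 0.3% parasitemia and 2.5% hematocrit were treated for 72 h; data normalized to DMSO and 0.29 uM artemisinin wells.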"}
{"smiles": "C[C@]12O[C@@H]1[C@@H](O)C(Br)=C(CO)[C@@H]2O", "activity, negative = inhibition": "-2.03%"}
{"smiles": "CCCCCCCc1cc2ccccc2c2c(C(=O)OC)c(C(=O)OC)c(C(=O)OC)n12", "activity, negative = inhibition": "-10.6%"}
{"smiles": "C=CC1=C2C=C(C3CC3)N(Cc3ccccc3)C=C2C(=O)C(C)(OC(=O)c2ccco2)C1=O", "note": "(centres undefined)", "Potency": "inactive"}
{"smiles": "C=CC[C@@H]1C=CC(ON=CC[C@@H]2C=C[C@@H](OC(C)=O)[C@@H](COC(C)=O)O2)[C@H](CO)O1", "note": "(some centres undefined)", "activity, negative = inhibition": "1.83%"}
{"smiles": "O=C(C=Cc1ccccc1)N1CCC[C@H]1CO", "activity, negative = inhibition": "7%"}
{"smiles": "CCCNC(=O)OC[C@H]1O[C@H](CCON=C2[C@H]3CCn4c(=O)n(-c5ccccc5)c(=O)n4[C@@H]3[C@H](O)[C@@H]3O[C@H]23)C=C[C@H]1Oc1ccc(OC)cc1", "activity, negative = inhibition": "-2.55%"}
{"smiles": "C[C@@H]1C[C@](C)(C(=O)c2ccc3c(c2)OCO3)C=C1c1ccc2c(c1)OCO2", "activity, negative = inhibition": "-4.39%"}
{"smiles": "COCCN1C(=S)NC(c2cccc(F)c2)C(C(=O)OC)=C1C", "note": "(centres undefined)", "activity, negative = inhibition": "-6.92%"}
{"smiles": "COc1ccc(O[C@H]2C=C[C@@H](c3ccccc3)O[C@H]2COC(=O)CCC(C)=NOC[C@@H](O)COCc2ccco2)cc1", "activity, negative = inhibition": "-12.7%"}
{"smiles": "CC(CCN1CCCCc2nc(C)c(C)cc21)=NO[C@H](C)c1cn([C@H](CO)Cc2ccccc2)nn1", "activity, negative = inhibition": "-8.42%"}
{"smiles": "CC1(O)C(=O)C=C2C=C3CCCN3C=C2C1=O", "note": "(centres undefined)", "activity, negative = inhibition": "-7.26%"}
{"smiles": "CCC(=O)C[C@@H](NC(=O)OC)c1ccc(F)cc1", "activity, negative = inhibition": "0.632%"}
{"smiles": "COC(=O)N[C@@H](C=Cc1ccccc1)C[N+](=O)[O-]", "activity, negative = inhibition": "-8.55%"}
{"smiles": "CC(=O)C1=CN(CCc2c[nH]c3ccccc23)C(=O)NC1c1ccccc1", "note": "(centres undefined)", "activity, negative = inhibition": "-11.8%"}
{"smiles": "CCOC(=O)NN=C1C[C@@H](O)[C@@H](O)[C@@H]2[C@H]3C(=O)N(C4CCCCC4)C(=O)[C@@H]3CC[C@H]12", "activity, negative = inhibition": "-8.38%"}
{"smiles": "COc1ccc2c(c1)[C@H](C=Cc1ccccc1)[C@@H]([C@H](O)CO)O2", "activity, negative = inhibition": "-10.8%"}
{"smiles": "CCOC(=O)CCN1C(=O)[C@@H]2[C@H]3[C@H](O)[C@H](O)CC(=NNC(=O)OCc4ccccc4)[C@@H]3CC[C@H]2C1=O", "activity, negative = inhibition": "-7.8%"}
{"smiles": "CC(CCC(=O)OC[C@H]1O[C@H](C#Cc2ccccc2)C=C[C@H]1Oc1ccc(C)cc1)=NO[C@@H](C)CN1CCCCc2nc(C)c(C)cc21", "activity, negative = inhibition": "-10.3%"}
{"smiles": "COC(=O)N1[C@H]2CC[C@@]3(C)C=C(C)O[C@]1(C)C3c1ccccc12", "activity, negative = inhibition": "-7.92%"}
{"smiles": "O=C(NN=C1C[C@@H](O)[C@H](O)[C@H]2[C@@H]3C(=O)N(C[C@@H]4CCCO4)C(=O)[C@@H]3CC[C@H]12)OCc1ccccc1", "activity, negative = inhibition": "-6.09%"}
{"smiles": "C=CCN1C(=O)CC[C@@]23C1=NC(C(=O)OC)=C(C(=O)OC)[C@@H]2N(CC=C)c1ccccc13", "activity, negative = inhibition": "-6.65%"}
{"smiles": "CC(C)CON=C1C[C@@H](O)[C@@H](O)[C@@H]2[C@H]3C(=O)N(Cc4ccc5c(c4)OCO5)C(=O)[C@@H]3CC[C@@H]12", "activity, negative = inhibition": "-11.1%"}
{"smiles": "CC(=O)OC[C@H]1O[C@H](CCON=C(C)CCN2CCCCc3nc(C)c(C)cc32)C=C[C@H]1OC(C)=O", "activity, negative = inhibition": "-5.9%"}
{"smiles": "C=CCC(Nc1ccc(OC)cc1)(C(=O)OCC)c1ccccc1", "note": "(centres undefined)", "activity, negative = inhibition": "0.235%"}
{"smiles": "C=CCN1c2ccccc2[C@]23CCC(=O)N(Cc4ccco4)C2=NC(C(=O)OC)=C(C(=O)OC)[C@H]13", "activity, negative = inhibition": "-4.69%"}
{"smiles": "COC(=O)N1C(C)=Cc2ccccc2C1CC(C)=O", "note": "(centres undefined)", "activity, negative = inhibition": "-3.47% [at 1.12 µM] and -2.49% [at 1.12 µM]"}
{"smiles": "COC(=O)CCC(=O)OC1(C)C(=O)C=C2C=C(C3CC3)N(Cc3ccco3)C=C2C1=O", "note": "(centres undefined)", "activity, negative = inhibition": "0.997% [at 1.12 µM]"}
{"smiles": "COc1ccc2c(c1)[C@@]1(OCCC=C[C@@H]1C)C(=O)N2Cc1ccc(Br)cc1", "activity, negative = inhibition": "-7.55%"}
{"smiles": "C=CCCCN1C=C(C(=O)OCC)C(c2ccccc2)NC1=O", "note": "(centres undefined)", "activity, negative = inhibition": "-5.64%"}
{"smiles": "COC(=O)C1=C(C)N(Cc2ccccc2)C(=O)NC1c1cccc(C(F)(F)F)c1", "note": "(centres undefined)", "activity, negative = inhibition": "-9.23%"}
{"smiles": "C#CCCOC(=O)N1C2=NC(C(=O)OC)=C(C(=O)OC)[C@@H]3Nc4ccccc4[C@]23C[C@H]1C(=O)OC", "Potency": "inactive"}
{"smiles": "COC(=O)C1=C(C)C(=O)[C@]2(O)c3ccccc3N(C)[C@]12C", "activity, negative = inhibition": "-5.13%"}
{"smiles": "CCC(=O)OC1(C)C(=O)C=C2C=C(c3ccsc3)OC=C2C1=O", "note": "(centres undefined)", "activity, negative = inhibition": "-2.25%"}
{"smiles": "CC(CCN1CCCc2nc(C)c(C)cc21)=NO[C@@H](C)c1cc(-c2c(C)cc(C)cc2C)no1", "activity, negative = inhibition": "-4.13%"}
{"smiles": "COC[C@@H](OC(C)=O)[C@H]1OCc2ccccc2[C@@H]1C=Cc1ccccc1", "activity, negative = inhibition": "-13.2%"}
{"smiles": "CC#CCC1(C(=O)OC)C(=O)NC[C@H]1c1ccccc1", "note": "(some centres undefined)", "activity, negative = inhibition": "-10.2%"}
{"smiles": "C=CC1=C2C=C(C3CC3)N(CCOC)C=C2C(=O)C(C)(OC(=O)c2ccco2)C1=O", "note": "(centres undefined)", "Potency": "inactive"}
{"smiles": "CCN(CC)CC(O)CN1CCCCc2nc(C)c(C)cc21", "note": "(centres undefined)", "activity, negative = inhibition": "-6.63%"}
{"smiles": "C=CC[C@@H]1C=C[C@H](ON=C(C)CCN2CCCCc3nc(C)c(C)cc32)[C@H](CO)O1", "activity, negative = inhibition": "-7.82%"}
